In PubChem BioAssay AID1159580 (chemical genetic matrix, 2015):
About 2,000 (36%) of roughly 5,500 compounds were called active. About 18% were inconclusive and are not listed. Rule as the data show it: active = normalized growth mostly below about 0.91 (no sharp cut-off); inconclusive = no clear call, values can overlap the other calls; inactive = mostly above about 0.92. The list shows a part of the results.

Assay: chemical genetic growth profiling, strain panel (AID 1159580);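 also: tested at 20 µM; growth read once vehicle control cultures reached saturation at 30 °C; 1 = growth at the plate median or of vehicle wells; lower values mean less growth of the strain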
Details: growth OD

Measured: normalized growth

C=C1[C@H]2CC[C@@]3(C)[C@H](c4ccoc4)OC(=O)C[C@]13O[C@H]1C[C@H](O)C(C)(C)[C@H](CC(=O)OC)[C@]12C
inactive: S. cerevisiae deletion strains, locus YJR066W, strain TOR1, hits give low values 0.936 | S. cerevisiae deletion strains, locus YJR075W, strain HOC1, hits give low values 0.994 | S. cerevisiae deletion strains, locus YKL009W, strain mrt4, hits give low values 0.997 | S. cerevisiae deletion strains, locus YKL068W, hits give low values 1.02 | S. cerevisiae deletion strains, locus YKL085W, strain MDH1 (second series), hits give low values 1 | S. cerevisiae deletion strains, locus YKL085W, strain MDH1, hits give low values 1 | S. cerevisiae deletion strains, locus YKL160W, strain elf1, hits give low values 0.998 | S. cerevisiae deletion strains, locus YKR001C, strain vps1, hits give low values 1.01 | S. cerevisiae deletion strains, locus YKR026C, strain gcn3, hits give low values 1.02 | S. cerevisiae deletion strains, locus YKR091W, strain srl3, hits give low values 1.02 | S. cerevisiae deletion strains, locus YLL001W, strain dnm1, hits give low values 1.01 | S. cerevisiae deletion strains, locus YLL026W, hits give low values 1.01 | S. cerevisiae deletion strains, locus YLL041C, strain sdh2, hits give low values 1.01 | S. cerevisiae deletion strains, locus YLR027C, strain aat2, hits give low values 1.01 | S. cerevisiae deletion strains, locus YLR039C, strain RIC1, hits give low values 0.969 | S. cerevisiae deletion strains, locus YLR058C, strain SHM2, hits give low values 1.01 | S. cerevisiae deletion strains, locus YLR102C, strain apc9, hits give low values 1.01 | S. cerevisiae deletion strains, locus YLR113W, strain HOG1, hits give low values 1.04 | S. cerevisiae deletion strains, locus YLR221C, strain rsa3, hits give low values 1.03 | S. cerevisiae deletion strains, locus YLR258W, strain gsy2, hits give low values 1 | S. cerevisiae deletion strains, locus YLR262C, strain YPT6 (second series), hits give low values 0.994 | S. cerevisiae deletion strains, locus YLR262C, strain YPT6, hits give low values 0.938 | S. cerevisiae deletion strains, locus YLR268W, strain sec22, hits give low values 1.01 | S. cerevisiae deletion strains, locus YLR320W, strain mms22, hits give low values 1.03 | S. cerevisiae deletion strains, locus YLR342W, strain FKS1, hits give low values 1.02 | S. cerevisiae deletion strains, locus YLR357W, strain rsc2, hits give low values 1.03 | S. cerevisiae deletion strains, locus YLR370C, strain arc18, hits give low values 1 | S. cerevisiae deletion strains, locus YLR371W, strain rom2, hits give low values 1.02 | S. cerevisiae deletion strains, locus YLR384C, strain iki3, hits give low values 1.01 | S. cerevisiae deletion strains, locus YLR418C, strain cdc73, hits give low values 0.997 | S. cerevisiae deletion strains, locus YML016C, strain PPZ1, hits give low values 1 | S. cerevisiae deletion strains, locus YML032C, strain rad52, hits give low values 1.01 | S. cerevisiae deletion strains, locus YML120C, strain ndi1, hits give low values 0.998 | S. cerevisiae deletion strains, locus YML124C, strain tub3, hits give low values 1.02 | S. cerevisiae deletion strains, locus YMR058W, strain fet3, hits give low values 1.05 | S. cerevisiae deletion strains, locus YMR078C, strain ctf18, hits give low values 1.02 | S. cerevisiae deletion strains, locus YMR125W, strain sto1, hits give low values 1 | S. cerevisiae deletion strains, locus YMR129W, hits give low values 1.01 | S. cerevisiae deletion strains, locus YMR205C, strain PFK2, hits give low values 1.01 | S. cerevisiae deletion strains, locus YMR223W, strain ubp8, hits give low values 1.01 | S. cerevisiae deletion strains, locus YMR231W, strain pep5, hits give low values 1.01 | S. cerevisiae deletion strains, locus YMR263W, strain SAP30, hits give low values 1.01 | S. cerevisiae deletion strains, locus YMR307W, strain GAS1, hits give low values 1.03 | S. cerevisiae deletion strains, locus YNL067W, strain RPL9B, hits give low values 1 | S. cerevisiae deletion strains, locus YNL071W, strain lat1, hits give low values 1.01 | S. cerevisiae deletion strains, locus YNL153C, strain GIM3, hits give low values 1.01 | S. cerevisiae deletion strains, locus YNL183C, strain NPR1, hits give low values 0.943 | S. cerevisiae deletion strains, locus YNL209W, strain ssb2, hits give low values 1.04 | S. cerevisiae deletion strains, locus YNL233W, strain BNI4, hits give low values 0.988 | S. cerevisiae deletion strains, locus YNL248C, strain rpa49, hits give low values 1.05 | S. cerevisiae deletion strains, locus YNL250W, strain rad50, hits give low values 1.01 | S. cerevisiae deletion strains, locus YNL271C, strain bni1, hits give low values 0.995 | S. cerevisiae deletion strains, locus YNL298W, strain CLA4, hits give low values 1.02 | S. cerevisiae deletion strains, locus YNL307C, strain MCK1, hits give low values 1.02 | S. cerevisiae deletion strains, locus YNL322C, strain KRE1 (second series), hits give low values 1.02 | S. cerevisiae deletion strains, locus YNL322C, strain KRE1, hits give low values 1 | S. cerevisiae deletion strains, locus YNR049C, strain mso1, hits give low values 1.02 | S. cerevisiae deletion strains, locus YNR052C, strain pop2, hits give low values 1.02 | S. cerevisiae deletion strains, locus YOL006C, strain TOP1, hits give low values 1 | S. cerevisiae deletion strains, locus YOL012C, strain htz1 0.768 | S. cerevisiae deletion strains, locus YOL147C, strain pex11, hits give low values 1.02 | S. cerevisiae deletion strains, locus YOR001W, strain rrp6, hits give low values 1.03 | S. cerevisiae deletion strains, locus YOR061W, strain CKA2, hits give low values 1 | S. cerevisiae deletion strains, locus YOR069W, strain VPS5, hits give low values 1 | S. cerevisiae deletion strains, locus YOR070C, strain gyp1, hits give low values 1.03 | S. cerevisiae deletion strains, locus YOR080W, strain dia2, hits give low values 1.02 | S. cerevisiae deletion strains, locus YOR083W, strain WHI5, hits give low values 0.999 | S. cerevisiae deletion strains, locus YOR106W, strain vam3, hits give low values 0.998 | S. cerevisiae deletion strains, locus YOR136W, strain idh2, hits give low values 1.02 | S. cerevisiae deletion strains, locus YOR144C, strain elg1, hits give low values 1.02 | S. cerevisiae deletion strains, locus YOR184W, strain ser1, hits give low values 1.02 | S. cerevisiae deletion strains, locus YOR231W, strain MKK1, hits give low values 0.985 | S. cerevisiae deletion strains, locus YOR265W, strain rbl2, hits give low values 1 | S. cerevisiae deletion strains, locus YOR270C, strain vph1, hits give low values 1.01 | S. cerevisiae deletion strains, locus YOR290C, strain snf2, hits give low values 0.974 | S. cerevisiae deletion strains, locus YOR316C, strain cot1, hits give low values 1.02 | S. cerevisiae deletion strains, locus YPL051W, strain arl3, hits give low values 1.02 | S. cerevisiae deletion strains, locus YPL078C, strain atp4, hits give low values 0.985 | S. cerevisiae deletion strains, locus YPL106C, strain sse1, hits give low values 1 | S. cerevisiae deletion strains, locus YPL240C, strain hsp82, hits give low values 1.01 | S. cerevisiae deletion strains, locus YPL256C, strain CLN2, hits give low values 0.981 | S. cerevisiae deletion strains, locus YPR119W, strain clb2, hits give low values 1.01 | S. cerevisiae deletion strains, locus YPR141C, strain kar3, hits give low values 1.02 | S. cerevisiae deletion strains, locus YPR163C, strain tif3, hits give low values 1.01 | S. cerevisiae deletion strains, locus YPR167C, strain met16, hits give low values 1.02 | S. cerevisiae deletion strains, strain wtn01, hits give low values 1.01 | S. cerevisiae strains, strain wild type, hits give low values 1.01
